We go through 84 compounds from paper PMC4336329 (PLoS ONE, 2015).

The structures appear in SMILES notation. About 2,200 (0.71%) of roughly 310,000 compounds showed an effect of 50% or more. The effect is printed as a negative number. The entries come from a sample that favours strong results as a whole.

Sequence of human ether-à-go-go-related gene (hERG) potassium channel (Q12809 whole entry, looked up): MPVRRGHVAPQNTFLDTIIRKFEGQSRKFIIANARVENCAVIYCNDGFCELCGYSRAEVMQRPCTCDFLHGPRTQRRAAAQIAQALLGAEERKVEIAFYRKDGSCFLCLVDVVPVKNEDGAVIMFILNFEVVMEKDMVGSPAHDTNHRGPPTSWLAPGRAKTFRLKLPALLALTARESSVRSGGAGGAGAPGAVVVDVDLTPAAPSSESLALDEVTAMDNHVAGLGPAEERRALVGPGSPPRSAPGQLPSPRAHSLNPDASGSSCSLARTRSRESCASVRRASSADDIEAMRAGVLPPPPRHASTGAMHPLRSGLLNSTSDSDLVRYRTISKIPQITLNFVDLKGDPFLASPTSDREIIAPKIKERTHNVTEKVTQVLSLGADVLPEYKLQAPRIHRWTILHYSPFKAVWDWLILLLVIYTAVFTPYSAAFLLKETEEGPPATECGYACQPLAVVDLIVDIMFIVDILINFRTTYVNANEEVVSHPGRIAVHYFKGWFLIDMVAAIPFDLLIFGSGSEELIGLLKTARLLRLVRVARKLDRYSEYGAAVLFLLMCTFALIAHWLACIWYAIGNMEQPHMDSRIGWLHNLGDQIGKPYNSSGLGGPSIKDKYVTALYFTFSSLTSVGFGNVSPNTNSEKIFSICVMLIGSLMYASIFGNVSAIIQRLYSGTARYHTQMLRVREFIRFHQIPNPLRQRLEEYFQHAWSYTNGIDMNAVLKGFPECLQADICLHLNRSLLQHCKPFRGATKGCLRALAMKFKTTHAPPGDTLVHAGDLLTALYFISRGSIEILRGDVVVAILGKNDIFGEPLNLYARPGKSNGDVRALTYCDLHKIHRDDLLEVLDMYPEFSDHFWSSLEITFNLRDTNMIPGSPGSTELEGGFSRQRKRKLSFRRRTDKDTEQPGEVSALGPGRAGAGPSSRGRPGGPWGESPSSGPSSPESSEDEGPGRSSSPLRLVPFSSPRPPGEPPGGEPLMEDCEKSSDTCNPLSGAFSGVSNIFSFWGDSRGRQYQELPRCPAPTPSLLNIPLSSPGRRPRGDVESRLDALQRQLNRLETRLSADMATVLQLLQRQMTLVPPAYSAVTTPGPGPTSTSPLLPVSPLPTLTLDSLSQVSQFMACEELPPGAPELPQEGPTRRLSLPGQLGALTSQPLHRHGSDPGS

This assay has as its target human ether-à-go-go-related gene (hERG) potassium channel (human, UniProt Q12809). Kind of assay: primary screen, population patch clamp on CHO cells stably expressing hERG; higher = less effect of the substance.
Consider `O=C(C1CC(=O)N(c2ccc(F)cc2)C1)N1CCN(c2ccccc2)CC1` (stereo not drawn), for which the “hERG current change (%, negative = inhibition) at 1uM” value was -13.6%. With `CCN1CCCC1CN(Cc1cc2ccc(C)cc2[nH]c1=O)C(=S)Nc1cccc(OC)c1` (stereo not drawn), the “hERG current change (%, negative = inhibition) at 1uM” value was found to be -44%. The figure for `Cc1cc(C(=O)NC2=NCCS2)cs1` is -13%. The same measure for `O=C1NC(=O)C(CCc2ccncc2)(Cc2ccc3c(c2)OCO3)C(=O)N1CCc1ccccc1` (stereo not drawn): -10.8%; for `CCC1CCCCN1CCCCOc1cccc(Cl)c1.O=C(O)C(=O)O` (stereo not drawn): -55.6%.

On to `Cn1c(=O)oc2cc(S(=O)(=O)NCCN3CCN(c4ccccc4F)CC3)ccc21`, for which the “hERG current change (%, negative = inhibition) at 1uM” value turned out to be 3.83%. In the case of `COc1ccc(/C=N/NC(=O)c2ccccc2[N+](=O)[O-])cc1CN1CCc2cc(OC)c(OC)cc2C1C` (stereo not drawn), the “hERG current change (%, negative = inhibition) at 1uM” value came out at -10.4%. As to `COc1ccc(CCN(C)Cc2ccc(OC)c(OCc3ccccc3)c2)cc1OC`, the “hERG current change (%, negative = inhibition) at 1uM” value is given as -77%. The figure for `O=C(c1ccc(-c2cccc(C(F)(F)F)c2)o1)N1CCCCCCC1` is 5.25%; for `Cc1c(CN(C)C)c2c(n1C)C(=O)c1ccc(Br)cc1-2.Cl` it is -2.4%. As for `Cc1cc(C)cc(N2C(=O)NC(=O)/C(=C\c3cccn3-c3ccccc3)C2=O)c1`, the “hERG current change (%, negative = inhibition) at 1uM” value is -0.0202%. Take `CC(=O)Oc1ccc(-c2nc3c(C)cccc3c(=O)o2)cc1`: the “hERG current change (%, negative = inhibition) at 1uM” value stood at 11.9%. Consider `COC(=O)c1oc2ccc(OC)cc2c1N`, for which the “hERG current change (%, negative = inhibition) at 1uM” value was 14.9%. Regarding `CC1CCCCC1NC(=O)CN1C(=O)CSc2cc(S(=O)(=O)N3CCCCCC3)ccc21` (stereo not drawn), the “hERG current change (%, negative = inhibition) at 1uM” value is recorded as 7.3%. `O=c1cc(CN2CCN(Cc3ccccc3)CC2)c2ccc(O)cc2o1`: the “hERG current change (%, negative = inhibition) at 1uM” value was -79.7%. Regarding `CC(OC(=O)CCC1CCCCC1)C(=O)Nc1ccc(S(N)(=O)=O)cc1` (stereo not drawn), the “hERG current change (%, negative = inhibition) at 1uM” value is reported as 9.83%.

Turning to `CN1CSC2=C(C#N)C(c3cccc(OCc4ccccc4)c3)CC(=O)N2C1` (stereo not drawn), the “hERG current change (%, negative = inhibition) at 1uM” value is 4.22%. The figure for `COc1cccc(CCc2nnc(N)s2)c1` is 13.2%; for `CCN(CCn1cccn1)C(=O)CC1C(=O)NCCN1Cc1ccc(OC)c(OC)c1` (stereo not drawn) it is 2.76%; for `C=CCn1c(O)c(C(C)=NCCN2CCN(C(=S)NC)CC2)c(=O)[nH]c1=O` it is 4.36%. As for `Cn1c(-c2cccc([N+](=O)[O-])c2)cnc1NCc1ccc(C#N)cc1.O=C(O)C(=O)O`, the “hERG current change (%, negative = inhibition) at 1uM” value was -56.4%. Turning to `NS(=O)(=O)OCCCc1ccc(C(F)(F)F)cc1`, the “hERG current change (%, negative = inhibition) at 1uM” value is recorded as 6.75%. As for `CN(CC(=O)Nc1ccccc1C(F)(F)F)C(=O)COc1ncnc2sccc12`, the “hERG current change (%, negative = inhibition) at 1uM” value is recorded as 6.31%. As for `COC(=O)C1=C(N)Oc2cc(N(C)C)ccc2C1c1ccccc1OC` (stereo not drawn), the “hERG current change (%, negative = inhibition) at 1uM” value is on record as -84.1%. For the compound `O=[N+]([O-])c1ccc(N2CCCC2)c2ncccc12`, the “hERG current change (%, negative = inhibition) at 1uM” value is 2.1%. The same measure for `CCN1CCN(c2ccc(S(=O)(=O)N3CCCCC3)cc2NC(=O)c2cc3ccccc3o2)CC1`: 0.811%; for `COc1ccc(NC(=S)N(CCCN2CCCCC2)Cc2cccs2)cc1`: -50.1%.

For `Fc1cccc(Cc2noc(CN3CCSCC3)n2)c1`, the “hERG current change (%, negative = inhibition) at 1uM” value is reported as 17.3%. For the compound `O=C(COc1ccc(S(=O)(=O)N2CCOCC2)cc1)Nc1cccc([N+](=O)[O-])c1`, the “hERG current change (%, negative = inhibition) at 1uM” value is reported as 9.62%. The same measure for `CCOC(=O)C1CCN(c2cc(C)nc3ccc(OC)cc23)CC1`: -56.1%. As for `CC(=O)N1CCN(CCN=CC2=C(O)CC(c3ccco3)CC2=O)CC1` (stereo not drawn), the “hERG current change (%, negative = inhibition) at 1uM” value is 2.39%. The figure for `COc1ccc(N2CCN(C(=O)Cn3cnc4c(cnn4-c4ccccc4)c3=O)CC2)cc1` is 5.22%.

Consider `CC(=O)Nc1ccc(-c2nnn(CC(=O)c3ccccc3)n2)cc1Cl`, for which the “hERG current change (%, negative = inhibition) at 1uM” value is given as 8.22%. Turning to `Cc1ccc(N(CC(=O)NCc2cccnc2)S(C)(=O)=O)cc1C`, the “hERG current change (%, negative = inhibition) at 1uM” value amounted to 12.4%. For the compound `O=C(c1cccnc1NCc1ccc(F)cc1)N1CCOCC1`, the “hERG current change (%, negative = inhibition) at 1uM” value is recorded as 5.16%. For `Cl.OC(CN1C2=NCCN2c2ccccc21)c1ccccc1` (stereo not drawn), the “hERG current change (%, negative = inhibition) at 1uM” value is recorded as -5.32%. `O=C(Nc1ccnn1C1CCN(C2CCC2)CC1)c1ccccc1`: the “hERG current change (%, negative = inhibition) at 1uM” value was 16.6%.

For `c1csc(-c2nnc(NC3CCCCC3)c3ccccc23)c1`, the “hERG current change (%, negative = inhibition) at 1uM” value was -40.8%. As to `COc1ccc(C(=O)N/C(=C/c2ccc(Cl)cc2)C(=O)NCc2ccncc2)cc1`, the “hERG current change (%, negative = inhibition) at 1uM” value is reported as -38.4%. Consider `CC(Sc1nc2ccc(Br)cc2[nH]1)C(=O)O` (stereo not drawn), for which the “hERG current change (%, negative = inhibition) at 1uM” value is -11.3%.

In the case of `Cc1c(C(=O)N2CCC3(CC2)CC(=O)c2ccccc2O3)cccc1[N+](=O)[O-]`, the “hERG current change (%, negative = inhibition) at 1uM” value is -83.9%. The same measure for `COc1ccc(OC)c2c1nc1n2CCS1`: 4.74%; for `CCc1nnc(NC(=O)C2CCCN2C(=O)Nc2ccc(C)cc2)s1` (stereo not drawn): 8.89%; for `Cc1cc(C=C(C#N)C#N)ccc1N1CCCC1`: -68.6%. The same measure for `CCOC(=O)C1(CCOc2ccccc2)CCN(Cc2ccccc2OC)CC1`: -37.2%; for `CC1CCCCN1CCNC(=O)CC1Oc2ccccc2NC1=O` (stereo not drawn): 5.21%. The figure for `O=C(Nc1ccccc1)C1CCCN1/C=C/C(=O)C(F)(F)F` (stereo not drawn) is 2.92%; for `Cc1ccc2c(CC(=O)N(C)c3c(N)n(Cc4ccccc4)c(=O)[nH]c3=O)coc2c1` it is 8.06%; for `Cc1ccc(NC(=O)NC2CCCCCCC2)cc1C` it is 11.5%. Consider `COc1ccc(OC)c(-c2csc(N(Cc3ccco3)C(=O)c3cccs3)n2)c1`, for which the “hERG current change (%, negative = inhibition) at 1uM” value was found to be -0.179%. Turning to `Cc1cc(=O)[nH]c(N/N=C/c2c[nH]c3ccccc23)n1`, the “hERG current change (%, negative = inhibition) at 1uM” value is 9.01%. With `Cc1ccc(C(=O)N/C(=C\c2cn(S(=O)(=O)N(C)C)c3ccccc23)C(=O)N2CCCC2)cc1`, the “hERG current change (%, negative = inhibition) at 1uM” value is given as 16%.

Turning to `Cc1ccc(S(=O)(=O)NCc2ccc(C(=O)NCCCN3CCC(Cc4ccccc4)CC3)cc2)cc1`, the “hERG current change (%, negative = inhibition) at 1uM” value was -52.4%. `CC1(C)Cc2c(cnn2-c2ccc(F)cc2)C(NC(=O)C2=NNC(=O)CC2)C1` (stereo not drawn): the “hERG current change (%, negative = inhibition) at 1uM” value was -52.1%. The figure for `CC(C)CCN1CCN(Cc2cccn2-c2cccnc2)CC1CCO` (stereo not drawn) is -9.84%; for `CCC(C)N(CCNC(=O)CC1Oc2ccccc2NC1=O)C1CCCCC1` (stereo not drawn) it is -35.6%; for `Cc1sc2nc(CN3CCCCC3)nc(Nc3ccc4c(c3)OCCO4)c2c1C` it is -89.2%. As for `CCOc1ccc(CN2CCN(Cc3cccn3-c3nccs3)CC2CCO)cc1` (stereo not drawn), the “hERG current change (%, negative = inhibition) at 1uM” value was -84%. As to `COc1ccc(OCCN2CCN(C(=O)c3ccc(OC)cc3)CC2)cc1`, the “hERG current change (%, negative = inhibition) at 1uM” value was -90.6%. Turning to `Cl.O=C(NCCN1CCCC1)c1cccc(Cl)c1`, the “hERG current change (%, negative = inhibition) at 1uM” value was -13.1%. As for `Cn1c(=O)[nH]c(=O)c2c1nc(SCCN1CCOCC1)n2Cc1ccccc1`, the “hERG current change (%, negative = inhibition) at 1uM” value amounted to -12%. The same measure for `C=CCNC(=O)c1sc(=S)n(-c2ccc(C(=O)OCC)cc2)c1N`: 2.24%; for `COc1ccc(CCn2c(=N)c(C(=O)NCCN3CCOCC3)cc3c(=O)n4cccc(C)c4nc32)cc1OC`: -44.4%. As to `NC(=O)COC(=O)c1ccc2c(c1)C(=O)N(Cc1ccco1)C2=O`, the “hERG current change (%, negative = inhibition) at 1uM” value is 9.91%. Regarding `CCOC(=O)C1CCCN(Cc2nc(N)nc(Nc3ccc(OC)cc3)n2)C1` (stereo not drawn), the “hERG current change (%, negative = inhibition) at 1uM” value is given as -67.8%. For `Cc1cccc(CN2CCC(C(=O)Nc3cccc(-c4cscn4)c3)CC2)n1`, the “hERG current change (%, negative = inhibition) at 1uM” value was found to be -4.56%. The same measure for `CCOC(=O)c1ccc(NC(=S)N(CCCN2CCN(CC)CC2)Cc2cccs2)cc1`: -40.2%; for `CC(=O)c1cc2c(cc1NC(=O)CSc1nc3ccccc3[nH]1)OCO2`: -2.99%; for `COc1ccc(C2c3c(ccc4ccccc34)Oc3ncn4nc(Cc5ccc(OC)c(OC)c5)nc4c32)cc1` (stereo not drawn): 2.05%.

In the case of `CCn1c(=N)n(CC(O)c2ccco2)c2ccccc21.Cl` (stereo not drawn), the “hERG current change (%, negative = inhibition) at 1uM” value was determined as -7.63%. In the case of `CCN1CCN(c2oc(COc3ccc(Cl)cc3)nc2C#N)CC1`, the “hERG current change (%, negative = inhibition) at 1uM” value was -79.3%. As for `CN(C(=O)c1ccc2c(c1)OCO2)C1CCCCC1`, the “hERG current change (%, negative = inhibition) at 1uM” value turned out to be 6.85%.

For `Cc1c(O)ccc(C(=O)CN2CCN(c3ccccc3)CC2)c1O`, the “hERG current change (%, negative = inhibition) at 1uM” value came out at 13.2%. The figure for `COC(=O)c1cc(NC(=O)C2(S(=O)(=O)c3ccc(C)cc3)CC2)cc(C(=O)OC)c1` is 0.157%; for `CCC(C)N(C)Cc1cccc(C2(O)CCN(S(=O)(=O)c3ccc(F)c(C)c3)CC2)c1` (stereo not drawn) it is -71.2%.

`O=C(CC(C(=O)O)c1c[nH]c2ccccc12)c1ccccc1` (stereo not drawn): the “hERG current change (%, negative = inhibition) at 1uM” value is 9.56%. With `O=C(CN1CCN(Cc2ccccc2)CC1)Nc1ccc(Cl)cn1`, the “hERG current change (%, negative = inhibition) at 1uM” value is given as -70%. The figure for `O=C(c1csc2c1CCCC2)N1CCN(c2ccc(F)cc2)CC1` is 2.84%. The same measure for `CCOC(=O)C1(Cc2cccc(F)c2)CCN(Cc2cn(CC)nc2C)CC1`: -6.14%; for `Cc1ccccc1N=C/C=C1\N(C)c2ccccc2C1(C)C`: -51.2%. On to `CN1CCN(c2ccc([N+](=O)[O-])cc2C(=O)Nc2ccccc2)CC1`, for which the “hERG current change (%, negative = inhibition) at 1uM” value is reported as -59.8%. The same measure for `O=C(Nc1cnccn1)C1c2ccccc2Oc2ccccc21`: 0.161%; for `COc1ccc(N(CC(=O)NCc2ccc(Cl)cc2)S(=O)(=O)c2c(C)n[nH]c2C)cc1`: 1.42%; for `CN(C)C(=O)Oc1ccc(OC(=O)c2ccccc2)cc1`: 10.4%.
